Source: the supplement of paper PMC10849652
Of roughly 8,800 targets only a part is listed; those with a hit were picked by preference. About 0.5% of all pairs of compound and target were hits.

Key:
Experiment in all cases: log2 fold change, soluble protein after heating vs DMSO (PISA); higher = thermal stabilisation; K562 lysate, 10 uM; active = over 0.2 and 3.5 SD of the protein, either way, in both replicates (recomputed)
nilotinib = compound: Cc1cn(-c2cc(NC(=O)c3ccc(C)c(Nc4nccc(-c5cccnc5)n4)c3)cc(C(F)(F)F)c2)cn1 [nilotinib]
How it was run: (§1)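 Soluble protein was defined as the supernatant remaining after 21,000xg for 90 min, following pooling of heated aliquots and adjustment to 0.5% NP-40 at 4°C. Before that, crude K562 extract at 1 mg/mL protein in PBS pH 7.4 with 1 mM MgCl2 was treated with 10 μM compound for 30 min and heated for 3 min across 48°C-58°C. Quantification used TMTpro 16plex LC-MS/MS with channel sums equalised, and values are log-two fold changes in thermal stability relative to solvent controls from duplicates.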

[1] = compound: Cc1nc(Nc2n[nH]c3c2CN(C(=O)N[C@H](CN(C)C)c2ccccc2)C3(C)C)c2sccc2n1
How it was run: as §1

dasatinib = compound: Cc1nc(Nc2ncc(C(=O)Nc3c(C)cccc3Cl)s2)cc(N2CCN(CCO)CC2)n1 [dasatinib]
How it was run: as §1

[2] = compound: Cc1ncc(-c2ccnc(Nc3ccc(S(C)(=O)=O)cc3)n2)n1C(C)C
How it was run: as §1

[3] = compound: Cn1cc(-c2ccc3c(c2)CCN3C(=O)Cc2cccc(C(F)(F)F)c2)c2c(N)ncnc21
How it was run: as §1

quisinostat = compound: Cn1cc(CNCC2CCN(c3ncc(C(=O)NO)cn3)CC2)c2ccccc21 [quisinostat]
How it was run: as §1

tipifarnib = compound: Cn1cncc1[C@@](N)(c1ccc(Cl)cc1)c1ccc2c(c1)c(-c1cccc(Cl)c1)cc(=O)n2C [tipifarnib]
How it was run: as §1

[4] = compound: NC(=O)Nc1cc(-c2cccc(F)c2)sc1C(=O)N[C@H]1CCCNC1
How it was run: as §1

[5] = compound: NC(=O)c1cnc(N[C@@H]2CCCC[C@@H]2N)nc1Nc1cccc(-n2nccn2)c1
How it was run: as §1

[6] = compound: NC1(c2ccc(-c3nc4ccn5c(=O)[nH]nc5c4cc3-c3ccccc3)cc2)CCC1
How it was run: as §1

Measured: log2 fold change

ARAF (UniProt P10398)
Chain of UniProt P10398 (P10398 whole entry, looked up): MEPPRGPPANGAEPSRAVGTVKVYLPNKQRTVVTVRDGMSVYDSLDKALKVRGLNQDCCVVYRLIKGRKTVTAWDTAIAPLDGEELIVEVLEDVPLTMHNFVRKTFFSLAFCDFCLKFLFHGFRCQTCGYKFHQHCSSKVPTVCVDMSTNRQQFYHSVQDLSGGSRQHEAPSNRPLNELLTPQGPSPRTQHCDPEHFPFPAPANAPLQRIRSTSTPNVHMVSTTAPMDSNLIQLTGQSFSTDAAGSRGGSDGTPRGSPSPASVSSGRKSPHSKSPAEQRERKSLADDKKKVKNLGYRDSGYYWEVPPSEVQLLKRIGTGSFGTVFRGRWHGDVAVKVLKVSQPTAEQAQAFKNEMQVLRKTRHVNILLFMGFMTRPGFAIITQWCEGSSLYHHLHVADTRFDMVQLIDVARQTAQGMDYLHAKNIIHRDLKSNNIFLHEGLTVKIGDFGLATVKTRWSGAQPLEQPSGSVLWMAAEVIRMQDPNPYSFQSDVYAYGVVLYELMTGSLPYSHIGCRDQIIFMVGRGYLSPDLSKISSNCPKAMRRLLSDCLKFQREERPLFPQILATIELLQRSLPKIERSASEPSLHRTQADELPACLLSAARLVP
inactive: nilotinib -0.005 | [1] 0.018 | dasatinib 0.16 | [2] 0.022 | [3] 0.02 | quisinostat -0.069 | tipifarnib -0.023 | [4] 0.011 | [5] 0.018 | [6] -0.012

APOB (UniProt P04114)
inactive: nilotinib -0.002 | [1] 0.022 | dasatinib -0.096 | [2] -0.017 | [3] -0.038 | quisinostat -0.092 | tipifarnib 0.033 | [4] 0.013 | [5] -0.035 | [6] 0.008

AKAP11 (UniProt Q9UKA4)
Chain of UniProt Q9UKA4 (Q9UKA4 whole entry, looked up): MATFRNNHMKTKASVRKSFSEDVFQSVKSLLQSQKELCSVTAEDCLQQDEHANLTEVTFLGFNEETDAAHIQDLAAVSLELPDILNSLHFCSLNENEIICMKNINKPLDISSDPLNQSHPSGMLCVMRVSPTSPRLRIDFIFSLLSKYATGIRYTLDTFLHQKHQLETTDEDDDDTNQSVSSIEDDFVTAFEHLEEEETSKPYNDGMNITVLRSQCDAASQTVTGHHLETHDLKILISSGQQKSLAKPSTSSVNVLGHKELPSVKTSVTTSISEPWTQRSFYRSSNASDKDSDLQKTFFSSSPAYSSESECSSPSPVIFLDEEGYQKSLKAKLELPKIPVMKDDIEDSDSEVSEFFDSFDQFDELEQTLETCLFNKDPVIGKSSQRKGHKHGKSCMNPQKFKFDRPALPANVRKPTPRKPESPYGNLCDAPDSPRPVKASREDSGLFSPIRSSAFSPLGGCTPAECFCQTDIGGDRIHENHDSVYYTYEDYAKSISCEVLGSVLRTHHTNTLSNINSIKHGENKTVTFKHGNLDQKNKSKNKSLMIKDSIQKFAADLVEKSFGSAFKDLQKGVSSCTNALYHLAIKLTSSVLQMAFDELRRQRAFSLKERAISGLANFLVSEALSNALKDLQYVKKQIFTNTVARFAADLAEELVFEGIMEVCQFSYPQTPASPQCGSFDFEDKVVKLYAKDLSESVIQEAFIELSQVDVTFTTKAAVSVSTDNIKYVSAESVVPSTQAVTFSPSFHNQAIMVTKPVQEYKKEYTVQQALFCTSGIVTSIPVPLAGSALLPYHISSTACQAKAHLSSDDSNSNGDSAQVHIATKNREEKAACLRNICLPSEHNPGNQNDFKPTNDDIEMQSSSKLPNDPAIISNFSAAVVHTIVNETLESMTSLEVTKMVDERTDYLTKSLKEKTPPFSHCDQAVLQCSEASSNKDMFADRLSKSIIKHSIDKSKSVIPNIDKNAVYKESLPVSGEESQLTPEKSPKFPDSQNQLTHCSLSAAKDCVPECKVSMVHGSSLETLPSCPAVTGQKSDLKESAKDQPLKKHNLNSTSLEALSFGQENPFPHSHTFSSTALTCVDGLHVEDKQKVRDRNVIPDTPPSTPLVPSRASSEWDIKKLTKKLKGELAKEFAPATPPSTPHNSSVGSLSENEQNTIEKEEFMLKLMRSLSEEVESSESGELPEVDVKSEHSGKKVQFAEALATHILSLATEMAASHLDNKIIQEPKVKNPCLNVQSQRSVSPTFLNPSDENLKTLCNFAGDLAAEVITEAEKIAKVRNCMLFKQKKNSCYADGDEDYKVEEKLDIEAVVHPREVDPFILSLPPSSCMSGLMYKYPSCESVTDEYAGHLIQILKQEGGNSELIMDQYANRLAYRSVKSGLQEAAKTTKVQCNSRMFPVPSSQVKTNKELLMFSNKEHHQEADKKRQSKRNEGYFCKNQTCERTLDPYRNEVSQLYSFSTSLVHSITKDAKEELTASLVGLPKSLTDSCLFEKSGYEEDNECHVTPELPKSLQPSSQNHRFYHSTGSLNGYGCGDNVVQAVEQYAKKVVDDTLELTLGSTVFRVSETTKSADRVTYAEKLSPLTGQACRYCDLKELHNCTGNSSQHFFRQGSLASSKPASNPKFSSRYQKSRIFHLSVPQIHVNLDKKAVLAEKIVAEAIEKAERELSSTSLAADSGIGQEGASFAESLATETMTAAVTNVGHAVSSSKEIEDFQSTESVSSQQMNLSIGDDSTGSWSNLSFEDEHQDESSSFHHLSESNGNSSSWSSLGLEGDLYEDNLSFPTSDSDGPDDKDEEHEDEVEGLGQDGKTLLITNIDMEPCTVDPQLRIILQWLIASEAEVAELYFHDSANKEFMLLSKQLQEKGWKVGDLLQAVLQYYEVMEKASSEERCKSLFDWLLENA
inactive: nilotinib -0.001 | [1] -0.06 | dasatinib -0.074 | [2] 0.188 | [3] 0.092 | quisinostat 0.012 | tipifarnib 0.022 | [4] 0.008 | [5] 0.014 | [6] -0.05

ANKRD54 (UniProt Q6NXT1)
Chain of UniProt Q6NXT1 (Q6NXT1 whole entry, looked up): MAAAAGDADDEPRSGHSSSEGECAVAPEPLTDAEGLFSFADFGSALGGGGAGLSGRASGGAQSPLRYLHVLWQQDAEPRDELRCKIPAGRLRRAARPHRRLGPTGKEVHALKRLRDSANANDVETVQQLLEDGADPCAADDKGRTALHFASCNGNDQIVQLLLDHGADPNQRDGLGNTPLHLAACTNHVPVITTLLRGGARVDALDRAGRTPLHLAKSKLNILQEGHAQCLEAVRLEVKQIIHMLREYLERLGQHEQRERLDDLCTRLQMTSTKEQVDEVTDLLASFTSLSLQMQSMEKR
inactive: nilotinib 0.053 | [1] -0.003 | dasatinib -0.013 | [2] 0.05 | [3] -0.018 | quisinostat -0.024 | tipifarnib 0.019 | [4] -0.013 | [5] 0 | [6] 0.04

AK2 (UniProt P54819)
inactive: nilotinib 0.003 | [1] -0.006 | dasatinib 0.079 | [2] -0.013 | [3] -0.022 | quisinostat 0.024 | tipifarnib 0.007 | [4] -0.066 | [5] 0.013 | [6] 0.004

AP4B1 (UniProt Q9Y6B7)
Chain of UniProt Q9Y6B7 (Q9Y6B7 whole entry, looked up): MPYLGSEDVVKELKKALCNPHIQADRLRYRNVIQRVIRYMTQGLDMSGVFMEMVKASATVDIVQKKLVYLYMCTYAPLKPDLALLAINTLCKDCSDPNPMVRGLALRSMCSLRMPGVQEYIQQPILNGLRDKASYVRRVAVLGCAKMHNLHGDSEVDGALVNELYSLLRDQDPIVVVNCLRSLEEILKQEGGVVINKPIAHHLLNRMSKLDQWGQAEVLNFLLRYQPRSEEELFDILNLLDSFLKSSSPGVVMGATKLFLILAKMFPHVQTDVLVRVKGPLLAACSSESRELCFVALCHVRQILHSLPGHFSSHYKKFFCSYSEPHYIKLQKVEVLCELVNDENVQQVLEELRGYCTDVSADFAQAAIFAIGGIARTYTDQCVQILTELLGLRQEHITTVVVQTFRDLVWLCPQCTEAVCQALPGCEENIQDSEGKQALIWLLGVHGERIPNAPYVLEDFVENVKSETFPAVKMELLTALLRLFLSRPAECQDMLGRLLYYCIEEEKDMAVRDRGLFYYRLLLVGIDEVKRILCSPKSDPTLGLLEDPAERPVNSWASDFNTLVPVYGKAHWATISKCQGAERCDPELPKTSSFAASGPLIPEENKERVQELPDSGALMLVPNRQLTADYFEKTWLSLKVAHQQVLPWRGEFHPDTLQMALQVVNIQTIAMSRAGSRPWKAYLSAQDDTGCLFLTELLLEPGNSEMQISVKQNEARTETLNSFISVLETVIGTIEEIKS
inactive: nilotinib 0.023 | [1] 0.011 | dasatinib 0.032 | [2] -0.013 | [3] 0.027 | quisinostat 0.018 | tipifarnib -0.051 | [4] 0.1 | [5] 0.028 | [6] 0.007

ABRACL (UniProt Q9P1F3)
Chain of UniProt Q9P1F3 (Q9P1F3 whole entry, looked up): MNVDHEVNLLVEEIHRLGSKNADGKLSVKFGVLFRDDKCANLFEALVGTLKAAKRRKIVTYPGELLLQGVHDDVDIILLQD
inactive: nilotinib 0.194 | [1] 0.006 | dasatinib -0.119 | [2] -0.042 | [3] -0.067 | quisinostat 0.053 | tipifarnib 0.023 | [4] -0.083 | [5] 0.037 | [6] -0.076

APEX1 (UniProt P27695)
Chain of UniProt P27695 (P27695 whole entry, looked up): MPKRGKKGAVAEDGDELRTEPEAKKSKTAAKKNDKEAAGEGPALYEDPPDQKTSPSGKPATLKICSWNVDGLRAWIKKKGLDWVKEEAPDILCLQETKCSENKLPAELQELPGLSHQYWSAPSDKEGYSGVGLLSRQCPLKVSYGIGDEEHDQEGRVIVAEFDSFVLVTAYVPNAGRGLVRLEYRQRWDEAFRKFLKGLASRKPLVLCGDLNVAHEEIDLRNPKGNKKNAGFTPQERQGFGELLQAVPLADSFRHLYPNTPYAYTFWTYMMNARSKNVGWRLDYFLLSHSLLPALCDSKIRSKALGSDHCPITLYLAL
inactive: nilotinib 0.045 | [1] -0.037 | dasatinib 0.002 | [2] -0.027 | [3] 0.018 | quisinostat 0.016 | tipifarnib 0.001 | [4] 0.021 | [5] -0.011 | [6] -0.008

ARHGAP6 (UniProt O43182)
inactive: nilotinib -0.003 | [1] -0.014 | dasatinib -0.102 | [2] 0 | [3] 0.052 | quisinostat -0.019 | tipifarnib 0.02 | [4] 0.034 | [5] -0.025 | [6] -0.039

ALG8 (UniProt Q9BVK2)
inactive: nilotinib -0.007 | [1] -0.008 | dasatinib -0.051 | [2] -0.077 | [3] 0.02 | quisinostat 0.019 | tipifarnib -0.165 | [4] 0.043 | [5] -0.025 | [6] -0.006

ANXA2 isoform 2 (UniProt P07355)
Chain of UniProt P07355 (P07355 whole entry, looked up): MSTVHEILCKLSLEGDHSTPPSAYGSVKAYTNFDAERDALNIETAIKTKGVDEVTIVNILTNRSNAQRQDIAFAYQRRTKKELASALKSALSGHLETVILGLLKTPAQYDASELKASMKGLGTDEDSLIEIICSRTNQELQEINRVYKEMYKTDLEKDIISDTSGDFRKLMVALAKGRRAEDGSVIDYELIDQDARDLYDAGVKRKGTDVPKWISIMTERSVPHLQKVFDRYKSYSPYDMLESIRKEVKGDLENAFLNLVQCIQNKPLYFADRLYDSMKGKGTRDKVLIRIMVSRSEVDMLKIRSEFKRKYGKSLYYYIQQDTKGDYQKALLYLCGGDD
inactive: nilotinib 0.035 | [1] -0.016 | dasatinib 0.048 | [2] 0.003 | [3] -0.017 | quisinostat 0.064 | tipifarnib 0.016 | [4] -0.018 | [5] -0.015 | [6] 0.022

ACACA isoform 4 (UniProt Q13085)
inactive: nilotinib -0.032 | [1] 0.004 | dasatinib -0.037 | [2] 0.028 | [3] 0.043 | quisinostat -0.024 | tipifarnib 0.081 | [4] 0.03 | [5] 0.01 | [6] -0.019

AGPAT1 (UniProt Q99943)
Chain of UniProt Q99943 (Q99943 whole entry, looked up): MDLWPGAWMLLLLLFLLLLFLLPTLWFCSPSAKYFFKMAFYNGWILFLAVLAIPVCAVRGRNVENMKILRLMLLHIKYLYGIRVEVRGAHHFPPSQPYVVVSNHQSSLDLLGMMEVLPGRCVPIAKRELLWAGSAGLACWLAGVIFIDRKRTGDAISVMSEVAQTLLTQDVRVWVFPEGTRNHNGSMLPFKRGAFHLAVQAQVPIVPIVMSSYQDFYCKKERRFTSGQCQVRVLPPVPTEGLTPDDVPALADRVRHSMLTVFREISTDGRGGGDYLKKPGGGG
inactive: nilotinib -0.021 | [1] -0.004 | dasatinib -0.069 | [2] 0.055 | [3] -0.062 | quisinostat 0.043 | tipifarnib -0.058 | [4] -0.028 | [5] 0.028 | [6] -0.003

ARL1 (UniProt P40616)
Chain of UniProt P40616 (P40616 whole entry, looked up): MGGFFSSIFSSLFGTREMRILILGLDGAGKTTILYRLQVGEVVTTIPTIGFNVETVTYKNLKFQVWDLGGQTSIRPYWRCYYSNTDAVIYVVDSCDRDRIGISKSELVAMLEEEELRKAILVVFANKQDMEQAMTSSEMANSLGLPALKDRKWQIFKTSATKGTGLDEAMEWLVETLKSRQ
inactive: nilotinib 0.092 | [1] -0.074 | dasatinib 0.026 | [2] -0.118 | [3] -0.016 | quisinostat -0.082 | tipifarnib -0.268 | [4] 0.01 | [5] -0.001 | [6] 0.005
